# According to PubChem BioAssay:
# Active and inactive are the calls of the source. Unless noted, the rule behind the calls is not given here.
# Assays:
# [1] = compounds altering circadian rhythm period length – cell-based, LOPAC library, luminescence reporter (AID 2774); details: circadian reporter cells, at 7 µM, actives lie on both sides;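 note: values are relative to mean of DMSO wells on each plate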
# [2] = tested on: Hepatitis C virus NS3 helicase; assay: blockers of NS3h binding to ssDNA – biochemical, fluorescence polarization, LOPAC1280 library, primary screen (AID 687035; in the data active = inhibition above about 37%); details: Purified HCV NS3 helicase, Cy5-dT15 ssDNA binding fluorescence polarization; stronger effect = higher value; concentration not given here
# [3] = compounds altering Cy5-DNA-NS3h complex signal – biochemical, LOPAC1280, artefact control for HCV NS3 helicase inhibitor project (AID 687037); details: Cy5-DNA-NS3h complex fluorescence interference counterscreen
# [4] = growth inhibition, single agent or in combination, cell-based, chromothripsis tumors, cisplatin or BGB combos (AID 1671449; in the data active = inhibition above about 80%;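 note: cells exposed for 96 hours; 0% = vehicle DMSO and 100% = killing by high DMSO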); details: LFS_MB_P medulloblastoma cells
# [5] = growth inhibition, single agent and combos, cell-based, chromothripsis tumors, cisplatin or BGB combos (AID 1671450; in the data active = inhibition above about 80%;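 note: cells exposed to compound for four days; 0% = vehicle DMSO and 100% = cell killing by high DMSO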); details: HDN33 neuroblastoma cells, stronger effect = higher value
# [6] = growth inhibition, single agents and combos, ICB984, cell-based, cisplatin or BGB combos, synergistic combos for chromothripsis tumors (AID 1671451); details: ICB984 medulloblastoma cells, drug combinations, stronger effect = higher value;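 note: cells exposed for 96 hours before readout; 0% = vehicle DMSO and 100% = killing by high DMSO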
# [7] = growth inhibition, single agents and combos, LFS_MB_1R, cell-based, cisplatin or BGB combos, synergistic combos for chromothripsis tumors (AID 1671452; in the data active = inhibition above about 80%;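 note: cells exposed for 96 hours before readout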); details: LFS_MB_1R medulloblastoma cells, stronger effect = higher value
# [8] = growth inhibition, single agents and combos, HTB85, cell-based, BGB or cisplatin IC20 combos, synergistic combos for chromothripsis tumors (AID 1671453; in the data active = inhibition above about 80%;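 note: cells exposed for 96 hours before readout; 0% = vehicle DMSO and 100% = high DMSO killing control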); details: HTB85 osteosarcoma cells, drug combinations, stronger effect = higher value
# [9] = growth inhibition, single agents and combos, CRL2098, cell-based, BGB or cisplatin IC20 combos, synergistic combos for chromothripsis tumors (AID 1671454; in the data active = inhibition above about 80%;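 note: cells exposed for 96 h before readout; 0% = vehicle DMSO and 100% = killing by high DMSO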); details: CRL2098 osteosarcoma cells, drug combinations, stronger effect = higher value
# [10] = growth inhibition, single agents and combos, HD-MB03, cell-based, BGB or cisplatin IC20 combos, synergistic combos for chromothripsis tumors (AID 1671455; in the data active = inhibition above about 83%;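 note: 0% = vehicle DMSO and 100% = high DMSO as cytotoxic control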); details: HD-MB03 medulloblastoma cells, stronger effect = higher value
# [11] = growth inhibition, single agents and combos, UWB1.289, cell-based, BGB or cisplatin combos, synergistic combos for chromothripsis tumors (AID 1671456; in the data active = inhibition above about 80%;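 note: cells exposed to compound for four days; 0% = vehicle DMSO and 100% = killing by high DMSO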); details: UWB1.289 ovarian carcinoma cells, stronger effect = higher value
# [12] = growth inhibition, MDA-MB-436, cell-based, BGB or cisplatin combos, synergistic combos for chromothripsis tumors (AID 1671458); details: MDA-MB-436 breast carcinoma growth inhibition, drug combinations, stronger effect = higher value;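 note: cells exposed for 96 hours; 0% = vehicle DMSO and 100% = killing by high DMSO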
# [13] = BT084 cell growth, single and combined drugs, ICGC_MB145, cisplatin and BGB IC40 combos (AID 1671461; in the data active = inhibition above about 80%;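 note: cells exposed to drugs for 96 hours; 0% = vehicle DMSO and 100% = high DMSO full killing control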); details: BT084 medulloblastoma cells, drug combinations, stronger effect = higher value
# [14] = RCMB18 cell growth, single agent and combined, cisplatin and BGB IC40 combos (AID 1671462; in the data active = inhibition above about 80%;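 note: cells exposed to compound for four days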); details: RCMB18 medulloblastoma cells, stronger effect = higher value
# [15] = CRL1545 cell growth, single agent and combined, cisplatin and BGB IC20 combos (AID 1671464; in the data active = inhibition above about 80%;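 note: cells exposed to compound for 96 hours before readout; 0% = vehicle DMSO and 100% = high DMSO killing control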); details: CRL1545 osteosarcoma cells, stronger effect = higher value
# [16] = target: NAD(+) hydrolase SARM1 (Homo sapiens) (UniProt Q6SZW1); assay: blocking NAD cleavage by SARM1 SAM-TIR – cell lysate, NAD-Glo luminescence (AID 1508614;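 active = compound whose remaining NAD level is above about 45 nM, limit read from the data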;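 note: higher remaining NAD means stronger inhibition of SARM1 NADase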); details: SAM-TIR HEK293T lysate NADase, at 1 µM, stronger effect = higher value
# [17] = measured here: combination with BGB IC40, at 0.05 µM
# [18] = measured here: with BGB IC20 combination, at 0.5 µM
# [19] = measured here: with cisplatin IC20 combination, at 0.5 µM
# [20] = measured here: combination with cisplatin, at 0.5 µM
# Chain of NAD(+) hydrolase SARM1 (Homo sapiens) (Q6SZW1 whole entry, looked up): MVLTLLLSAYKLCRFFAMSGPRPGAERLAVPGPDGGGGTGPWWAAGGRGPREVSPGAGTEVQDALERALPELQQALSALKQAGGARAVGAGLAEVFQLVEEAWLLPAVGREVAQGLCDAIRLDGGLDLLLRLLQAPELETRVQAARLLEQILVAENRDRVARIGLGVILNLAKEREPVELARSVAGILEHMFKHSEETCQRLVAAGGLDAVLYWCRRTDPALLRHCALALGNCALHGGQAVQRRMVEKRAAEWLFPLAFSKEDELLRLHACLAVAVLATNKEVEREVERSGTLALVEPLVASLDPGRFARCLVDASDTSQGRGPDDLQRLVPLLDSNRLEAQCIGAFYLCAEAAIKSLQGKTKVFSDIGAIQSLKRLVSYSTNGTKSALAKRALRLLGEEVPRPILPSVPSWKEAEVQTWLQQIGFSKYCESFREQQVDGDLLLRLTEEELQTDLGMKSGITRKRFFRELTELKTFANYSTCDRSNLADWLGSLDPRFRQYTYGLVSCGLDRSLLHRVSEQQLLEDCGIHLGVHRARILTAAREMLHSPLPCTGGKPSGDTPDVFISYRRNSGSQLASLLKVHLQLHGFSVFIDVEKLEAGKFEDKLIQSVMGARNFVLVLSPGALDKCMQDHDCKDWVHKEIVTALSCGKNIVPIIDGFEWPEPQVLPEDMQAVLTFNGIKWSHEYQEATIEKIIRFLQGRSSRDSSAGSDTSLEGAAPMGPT
smiles,measurement,setting,value
O=c1[nH]c(=O)n([C@H]2C[C@H](O)[C@@H](CO)O2)cc1Br,period change,[1],-0.205 h (inactive)
same,inhibition,[2],-1% (inactive)
same,fluorescence ratio (interference),[3],1 (inactive)
same,inhibition,"[4]; at 0.5 µM, stronger effect = higher value",27% (inactive)
same,inhibition,"[4]; measured here: combination with BGB IC20, at 0.005 µM",-4.77%
same,inhibition,"[4]; measured here: combination with BGB IC40, at 0.005 µM",-39.7%
same,inhibition,[4]; [17],-12.1%
same,inhibition,"[4]; measured here: combination with cisplatin, at 0.5 µM, stronger effect = higher value",74.8%
same,inhibition,"[4]; measured here: combination with cisplatin, at 5 µM, stronger effect = higher value",-36%
same,inhibition,"[5]; BGB combo, at 5 µM",11.2%
same,inhibition,[5]; at 0.5 µM,21.5% (inactive)
same,inhibition,"[5]; cisplatin combo, at 5 µM",2.65%
same,inhibition,[5]; [18],31.8%
same,inhibition,[5]; [19],4.43%
same,inhibition,"[5]; single agent, at 5 µM",17%
same,inhibition,"[6]; BGB IC20 combo, at 0.005 µM",-12.2%
same,inhibition,"[6]; BGB IC40 combo, at 0.005 µM",-50%
same,inhibition,"[6]; BGB IC40 combo, at 0.05 µM",-16.9%
same,inhibition,[6]; at 0.5 µM,-24.2% (inactive)
same,inhibition,"[6]; cisplatin combo, at 0.05 µM",-21.6%
same,inhibition,"[6]; cisplatin combo, at 0.5 µM",-35.3%
same,inhibition,"[6]; cisplatin combo, at 5 µM",-5.29%
same,inhibition,"[6]; measured here: 5 uM single agent, at 5 µM",-6.23%
same,inhibition,[7]; at 0.5 µM,-8.78% (inactive)
same,inhibition,[7]; [17],-9.5%
same,inhibition,[7]; [20],-3.13%
same,inhibition,"[7]; measured here: combination with cisplatin, at 5 µM",18.2%
same,inhibition,[8]; at 0.5 µM,-5% (inactive)
same,inhibition,"[8]; measured here: with BGB IC20, at 0.5 µM",-14.3%
same,inhibition,"[8]; measured here: with BGB IC20, at 5 µM",-8.79%
same,inhibition,"[8]; measured here: with cisplatin IC20, at 0.5 µM",-8.95%
same,inhibition,"[8]; measured here: with cisplatin IC20, at 5 µM",4.02%
same,inhibition,"[8]; single agent, at 5 µM",9.21%
same,inhibition,[9]; at 0.5 µM,-34.2% (inactive)
same,inhibition,"[9]; measured here: combination with BGB at IC20, at 0.5 µM",-5.25%
same,inhibition,"[9]; measured here: combination with cisplatin at IC20, at 0.5 µM",-22.4%
same,inhibition,[10]; at 0.5 µM,14.2% (inactive)
same,inhibition,"[10]; measured here: combo with BGB at IC20, at 0.5 µM",14.5%
same,inhibition,"[10]; measured here: combo with cisplatin at IC20, at 0.5 µM",32.3%
same,inhibition,[11]; at 0.5 µM,3.4% (inactive)
same,inhibition,"[11]; measured here: inhibition with BGB combination, at 0.05 µM",-18.3%
same,inhibition,"[11]; measured here: inhibition with cisplatin combination, at 0.05 µM",-5.15%
same,inhibition,[12]; at 0.5 µM,-4.92% (inactive)
same,inhibition,"[12]; measured here: BGB combination, at 0.5 µM",-11.6%
same,inhibition,"[12]; measured here: BGB combination, at 5 µM",-22.5%
same,inhibition,"[12]; measured here: cisplatin combination, at 0.5 µM",-2.86%
same,inhibition,"[12]; measured here: cisplatin combination, at 5 µM",-6.5%
same,inhibition,[13]; at 0.5 µM,-8.02% (inactive)
same,inhibition,"[13]; cisplatin combination, at 0.5 µM",3.56%
same,inhibition,"[13]; cisplatin combination, at 5 µM",-1.86%
same,inhibition,"[13]; measured here: BGB IC40 combination 0.05 uM, at 0.05 µM",-20.2%
same,inhibition,"[13]; single agent, at 5 µM",-7.12%
same,inhibition,[14]; at 0.5 µM,-10.5% (inactive)
same,inhibition,"[14]; cisplatin combo, at 5 µM",28.1%
same,inhibition,"[14]; measured here: BGB IC40 combination, at 0.05 µM",-19.3%
same,inhibition,[14]; [20],32.5%
same,inhibition,"[14]; single agent, at 5 µM",-34.1%
same,inhibition,[15]; at 0.5 µM,8.96% (inactive)
same,inhibition,[15]; [18],3.57%
same,inhibition,[15]; [19],11.6%
same,inhibition,"[15]; single agent, at 0.05 µM",-0.752%
same,inhibition,"[15]; single agent, at 5 µM",41.5%
COc1ccc(CCN(C)CCCC(C#N)(c2cc(OC)c(OC)c(OC)c2)C(C)C)cc1OC (stereo unspecified),period change,[1],-0.105 h (inactive)
same,inhibition,[2],-1% (inactive)
same,fluorescence ratio (interference),[3],1 (inactive)
CCN(CC)CCCN(c1ccccc1)C1Cc2ccccc2C1,inhibition,[2],-1% (inactive)
same,fluorescence ratio (interference),[3],1 (inactive)
Nc1cc(=O)[nH]c(N)n1,period change,[1],-0.06 h (inactive)
same,inhibition,[2],1% (inactive)
same,fluorescence ratio (interference),[3],1.1 (inactive)
CCN1CCc2nc(N)oc2CC1,period change,[1],0.015 h (inactive)
same,inhibition,[2],-3% (inactive)
same,fluorescence ratio (interference),[3],1 (inactive)
NC(=O)c1cn(Cc2c(F)cccc2F)nn1,inhibition,[2],-5% (inactive)
same,fluorescence ratio (interference),[3],1 (inactive)
C[N+](C)(C)CCOC(=O)CCC(=O)OCC[N+](C)(C)C,period change,[1],0.025 h (inactive)
same,inhibition,[2],2% (inactive)
same,fluorescence ratio (interference),[3],1 (inactive)
N[C@@H](COP(=O)(O)O)C(=O)O,period change,[1],0.04 h (inactive)
same,inhibition,[2],-1% (inactive)
same,fluorescence ratio (interference),[3],1 (inactive)
same,remaining NAD,[16],10 nM (inactive)
C(=C\c1ccccc1)/CN1CCN(C(c2ccccc2)c2ccccc2)CC1,period change,[1],0.12 h (inactive)
same,inhibition,[2],1% (inactive)
same,fluorescence ratio (interference),[3],1 (inactive)
same,remaining NAD,[16],10 nM (inactive)
CC1=C(CC(=O)O)c2cc(F)ccc2/C1=C\c1ccc(S(C)(=O)=O)cc1,period change,[1],0.07 h (inactive)
same,inhibition,[2],-4% (inactive)
same,fluorescence ratio (interference),[3],1 (inactive)
CC(C)(C)c1ccc(C(=O)CCCN2CCC(OC(c3ccccc3)c3ccccc3)CC2)cc1,inhibition,[2],3% (inactive)
same,fluorescence ratio (interference),[3],1 (inactive)
Cc1nc2c([nH]1)c(=O)n(C)c(=O)n2Cc1ccco1,period change,[1],0.08 h (inactive)
same,inhibition,[2],-1% (inactive)
same,fluorescence ratio (interference),[3],1 (inactive)
NC(N)=NCCC[C@H](N)C(=O)O,period change,[1],-0.2 h (inactive)
same,inhibition,[2],-3% (inactive)
same,fluorescence ratio (interference),[3],1 (inactive)
same,remaining NAD,[16],10 nM (inactive)
O=C(O)CP(=O)(O)O,period change,[1],0.02 h (inactive)
same,inhibition,[2],-3% (inactive)
same,fluorescence ratio (interference),[3],0.9 (inactive)
C[C@]12CCC(=O)C=C1CC[C@@H]1[C@@H]2CC[C@@]2(C)[C@H]1CC[C@]2(O)C(=O)CO,period change,[1],-0.335 h (inactive)
same,inhibition,[2],0% (inactive)
same,fluorescence ratio (interference),[3],1 (inactive)
O=C(O)CN(CCOCCOCCN(CC(=O)O)CC(=O)O)CC(=O)O,period change,[1],0.1 h (inactive)
same,inhibition,[2],-1% (inactive)
same,fluorescence ratio (interference),[3],1 (inactive)
OCCN1CCN(CCCN2c3ccccc3C=Cc3ccccc32)CC1,inhibition,[2],-5% (inactive)
same,fluorescence ratio (interference),[3],1 (inactive)
N[C@@H](CC(=O)O)C(=O)O,period change,[1],0.065 h (inactive)
same,inhibition,[2],0% (inactive)
same,fluorescence ratio (interference),[3],0.9 (inactive)
same,remaining NAD,[16],10 nM (inactive)
COC(=O)[C@@H](N)Cc1ccc(O)c(O)c1,period change,[1],0.105 h (inactive)
same,inhibition,[2],-2% (inactive)
same,fluorescence ratio (interference),[3],1 (inactive)
CSc1ccc(C(=O)c2[nH]c(=O)[nH]c2C)cc1,period change,[1],0.015 h (inactive)
same,inhibition,[2],0% (inactive)
same,fluorescence ratio (interference),[3],1.1 (inactive)
CCN(CC)C(=O)/C(C#N)=C/c1cc(O)c(O)c([N+](=O)[O-])c1,remaining NAD,[16],10 nM (inactive)
CCN[C@H]1CN(CCCOC)S(=O)(=O)c2sc(S(N)(=O)=O)cc21,remaining NAD,[16],10 nM (inactive)
